# HCV inhibitor: HCV inhibition; Huh7.5.1 HCVcc-Cre infection, luciferase reporter, 44 h; Potency, µM (top dose mostly 41.8 µM), without a hit: at the top dose activity change, negative = inhibition, hits mostly inhibitors; 3.4% of 340,000 active; active = well fitted inhibition curve with a large enough effect; inconclusive = small, poorly fitted or top-dose-only effect, or another doubt; inactive = no such curve, though single readings can be large or run the other way; note: potency is the fitted concentration of half-maximal effect
#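 Whole-lifecycle infectious HCVcc-Cre system; cells 1,000/well, compound then virus (~0.5 moi) added 4 h after plating, 44 h culture. Luciferase read 15 sec following 15 min substrate incubation, room temp.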
# Lassa entry inh: Lassa virus entry inhibition | 1.2% of 300,000 active | Potency, µM (highest dose often 37.9 µM), for the others: top-dose activity change, negative = inhibition, actives largely listed as inhibitors | Lassa virus pseudotype entry inhibition, cell reporter | AID 540256; calls by dose curve; tested in HEK293 cells; note: potency is the fitted concentration of half-maximal effect; nearly all actives have a fitted effect of over 50% in size
# FMDV antiviral: blocks foot and mouth disease virus. FMDV antiviral cell-based qHTS. Potency, µM (highest dose often 57.9 µM), for the others: at the highest dose activity change, negative = inhibition, usual class: inhibitors. 1.2% of 410,000 active. AID 1159524; calls by dose curve; tested in HEK293T cells; note: read-out not given here; potency is the fitted concentration of half-maximal effect; nearly all actives have a fitted effect of over 45% in size
# HCMV inh: human cytomegalovirus inhibition; 4.5% of 410,000 active; HFF cells, HCMV-luciferase reporter, 72 h; stronger effect = lower value; activity change, negative = inhibition, % at 57.5 µM; AID 1259415; in the data active = activity change below about -60%; inconclusive = no clear call, values can overlap the other calls; inactive = above about -39%
#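 Two-dose cell screen: HFF monolayers treated with compounds and infected with luciferase-expressing HCMV at 1 PFU/cell, 72 h at 37C, then lysed for luciferase measurement.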
# MARV entry inh: blocks Marburg virus binding to or entry into cells; Marburg virus pseudotyped entry inhibition, cell reporter; Potency, µM (titrated, usually from 37.8 µM), for inactives: at the highest dose activity change, negative = inhibition, most hits filed as inhibitors; 1.8% of 300,000 active; AID 540276; calls by dose curve; tested in HEK293 cells; note: potency is the fitted concentration of half-maximal effect
# An asterisk follows results filed as active; ? = inconclusive; . = no result shown; [ ] = another dose, or the depositor's remark. Compounds with a hit are over-represented: about 7.9% of the library has one in this group of screens. % is set by controls: 0 for no effect and ±100 for the full control effect.
SMILES,HCV inhibitor,Lassa entry inh,FMDV antiviral,HCMV inh,MARV entry inh
Cc1ccc(-n2ncc(C(=O)NCCCN3CCN(C)CC3)c2C2CCN(C(=O)OC(C)(C)C)CC2)cc1,.,-29%[46.1 µM],-4%,?,.
O=C(NCCc1ccccc1)C1CCN(c2ncnc3c2nc2n3CCCCC2)CC1,.,15%[46.1 µM],0%,41,.
CCOC(=O)c1ccc(NC(=O)Cn2nnc(-c3ccc(C(F)(F)F)cc3)n2)cc1,.,15%[46.1 µM],5%,8,-7%[46.1 µM]
CC(=NCC1CCNCC1)C1=C(O)CC(C)(C)CC1=O,1%,-2%,-3%,-21,0%
O=C(Cc1cccc2ccccc12)N/N=C/c1ccc(Sc2nc3ccccc3s2)o1,10µM*,-24%,-19%,-31,?
Cn1c(-c2ccc3ccccc3n2)[n+](C)c2ccccc21,?,-14%,19%,-72*,-17%[46.1 µM]
N/C(=N\OC(=O)N1CCOCC1)c1ccc(Br)cc1,?,.,26%,-76*,.
COc1ccc(-n2ncc3c2CC(C)(C)CC3NC(=O)c2cnc(C)cn2)cc1 (stereo not drawn),-1%,.,-15%,-64*,.
Cc1cc(C(=O)CSc2nnc(-c3cccc(F)c3)n2N)c(C)n1Cc1ccc2c(c1)OCO2,13µM*,-27%,?,-84*,?
CCN1CCN(c2c(Cl)cccc2NC(=O)c2ccc([N+](=O)[O-])o2)CC1,.,.,.,-97*,.
Cc1ccccc1NC(=O)CS(=O)(=O)c1cccc2nsnc12,.,5%[46.1 µM],16%,-4,.
CC1=C[C@@H](c2ccccc2)n2nc(N3C(=O)[C@H]4CC=CC[C@@H]4C3=O)nc2N1,.,.,.,.,-4%
Cc1c(C(=O)NCc2ccc(Cl)c(Cl)c2)sc(=O)n1Cc1ccc(S(C)(=O)=O)cc1,.,.,35µM*,-80*,.
C[C@@H]1CC[C@H]2C(=O)N3[C@@H](CC[C@@H](C)[C@@H]3c3ccc(-c4ccco4)cc3)C(=O)N2[C@@H]1c1ccc(-c2ccco2)cc1,.,?,.,.,-2%[14.2 µM]
CCCN1CCCC(c2ccc(Nc3nc(Nc4cc(F)ccc4C(N)=O)c4cc[nH]c4n3)c(OC)c2)C1 (stereo not drawn),.,14µM*,.,.,.
Cc1coc2cc3oc(=O)c(CCC(=O)NCc4ccccn4)c(C)c3cc12,1µM*,.,0%,-28,.
CCCCN1C(=O)C(O)(CC(=O)c2ccco2)c2cc(Br)ccc21 (stereo not drawn),21%,?,-7%,-75*,?
CC(C)c1ccc(N(C(=O)c2csnn2)C(C(=O)NC2CCCC2)c2cccnc2)cc1 (stereo not drawn),1%,1.6µM*,1%,-20,-9%[46.1 µM]
CCOC(=O)c1ccc(NC(=O)CCC(=O)N2Cc3ccccc3Oc3ncccc32)cc1,.,-24%[46.1 µM],-26%,-16,.
O=C(/C=C/c1cccc(Cl)c1)c1ccc([N+](=O)[O-])o1,2.5µM*,.,11µM*,-100*,.
Cc1cccc(-c2nc(SCC(=O)NCC3CCCO3)c3c(=O)n(C)c(=O)n(C)c3n2)c1 (stereo not drawn),.,-6%[46.1 µM],0%,9,.
CCOC(=O)c1cn(Cc2cccc(Cl)c2)nn1,31%,?,3%,-16,?
COc1ccc2c(c1)-c1nc(/N=C/c3ccc(O)c(OC)c3)sc1CC2,11µM*,5%,2%,.,?
Fc1ccc(-c2nccc3[nH]nc(-c4ccccc4)c23)cc1,.,.,.,-31,.
COc1ccc(CCNCc2ccc(OCc3ccccc3)cc2)cc1,-9%,?,12%,-89*,?
SMILES,HCV inhibitor,Lassa entry inh,FMDV antiviral,HCMV inh,MARV entry inh
C=CCN1CCc2cccc3c2[C@H]1Cc1ccc(O)c(O)c1-3,?,?,-14%,-20,?
O=C(NCc1ccco1)c1cccc(S(=O)(=O)N2CCN(Cc3ccccc3)CC2)c1,-9%,-21%,-14%,-16,-3%[46.1 µM]
O=C(C1CCC(Cn2c(=O)c3sccc3n(Cc3ccccc3)c2=O)CC1)N1CCOCC1 (stereo not drawn),.,-3%[46.1 µM],-23%,-3,.
O=C([C@@H]1C[C@@H](Sc2nc3ccccc3[nH]2)CN1Cc1ccc(C(F)(F)F)cc1)N1CCN(c2ccccc2F)CC1,.,.,-13%,.,.
CCN(CC)C(=O)CSc1nc2c(sc(=S)n2-c2ccccc2)c(=O)n1Cc1ccco1,10µM*,?,?,-67*,9.2µM*
CC(=O)c1sc(N/N=C\c2cccc(Br)c2)nc1C,1%,14µM*,-11%,-13,?
COc1ccc(C2CC(c3cccc(Cl)c3)=NN2c2ccc(S(N)(=O)=O)cc2)cc1 (stereo not drawn),13µM*,.,?,1,.
